{"source": "PubChem BioAssay (EPA / NIEHS)", "note": "Active and inactive are the calls of the source. Rule for the calls: active = hit-call score of the fitted dose curve at least 0.9, where 1 is the maximum; inactive = score below 0.9."}
{"assay": "CEETOX_H295R_11DCORT_noMTC: CeeTox H295R High-throughput Steroidogenesis Assay for 11-Deoxycortisol (11DCORT), maximum tolerated concentration (MTC) filtered results only (AID 2283911)", "details": "actives raise or lower the signal", "method_in_brief": "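H295R cells were prestimulated 48 h with 10 uM forskolin, then exposed 48 h to chemical (0.1% DMSO final). 11-Deoxycortisol in the medium was measured by MTBE extraction and HPLC-MS/MS, with bidirectional fitting versus DMSO and no MTC filtering of concentrations.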"}
{"compound": "Cn1sc(Cl)cc1=O", "outcome": "inactive"}
{"compound": "ClC(Cl)=C(Cl)C(Cl)=C(Cl)Cl", "outcome": "inactive"}
{"compound": "CCC1(c2ccc(N)cc2)CCC(=O)NC1=O", "note": "(stereo not given)", "outcome": "inactive"}
{"compound": "c1cc[c]([Hg][c]2ccccc2)cc1", "AC50": "53.6 µM (active)"}
{"compound": "O=C(OC1CCCCC1)c1ccccc1C(=O)OC1CCCCC1", "AC50": "2.24 µM (active)"}
{"assay": "CEETOX_H295R_OHPREG_noMTC: CeeTox H295R High-throughput Steroidogenesis Assay for OH-Pregnenolone (OHPREG), maximum tolerated concentration (MTC) filtered results only (AID 2283912)", "details": "actives raise or lower the signal", "method_in_brief": "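Medium 17alpha-hydroxypregnenolone quantified by reverse-phase HPLC-MS/MS after 48 h chemical exposure of forskolin-prestimulated (10 uM, 48 h) H295R, 0.1% DMSO final. Fitting bidirectional relative to DMSO; no maximum-tolerated-concentration filtering applied.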"}
{"compound": "Cn1sc(Cl)cc1=O", "outcome": "inactive"}
{"compound": "ClC(Cl)=C(Cl)C(Cl)=C(Cl)Cl", "outcome": "inactive"}
{"compound": "CCC1(c2ccc(N)cc2)CCC(=O)NC1=O", "note": "(stereo not given)", "outcome": "inactive"}
{"compound": "c1cc[c]([Hg][c]2ccccc2)cc1", "AC50": "27.1 µM (active)"}
{"compound": "O=C(OC1CCCCC1)c1ccccc1C(=O)OC1CCCCC1", "AC50": "2.11 µM (active)"}
